The values below come from paper PMC7862700, “An all-to-all approach to the identification of sequence-specific readers for epigenetic DNA modifications on cytosine”.

Holding throughout (test): DAPPL (digital affinity profiling via proximity ligation, sequencing); 10 mM Tris-HCl pH 7.5, 50 mM NaCl, 1 mM DTT, 4% glycerol, room temperature, 30 min; GST-TFs on glutathione beads, 16-mer random dsDNA library, 0.1% formaldehyde crosslink after washing; high values mean tight binding
For test [1], the target named is T1, FEV (Homo sapiens, UniProt Q99581 1-238).
T1 sequence: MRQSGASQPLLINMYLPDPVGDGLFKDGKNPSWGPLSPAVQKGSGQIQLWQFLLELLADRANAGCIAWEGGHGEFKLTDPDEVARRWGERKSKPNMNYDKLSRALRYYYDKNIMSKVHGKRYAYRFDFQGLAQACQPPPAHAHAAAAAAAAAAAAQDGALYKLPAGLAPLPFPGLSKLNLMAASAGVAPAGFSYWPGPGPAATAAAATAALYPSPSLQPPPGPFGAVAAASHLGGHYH
The note with it: protein: recombinant; tags: N-terminal GST; dsDNA, one strand shown. In short, it runs like this:
(§1)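 In yeast, human transcription factors were expressed with a GST fusion, then pulled down on glutathione beads and given DNA barcodes. Pooled with a tag-only sample, they were exposed to 200 nmole of a 16-mer random double-stranded DNA library (Tris/NaCl/DTT/glycerol buffer, room temperature, 30 min), washed, crosslinked with 0.1% formaldehyde, proximity-ligated using BsaI/T4 ligase for 1 h at 37 °C, PCR-amplified and read on an Illumina NextSeq500. Each hexamer's frequency of reads for a factor, divided by the matching frequency for the tag-only sample, gives the binding signal.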

The target of test [2] is ETV5 (Homo sapiens, UniProt P41161 1-510). The conditions noted are these: protein: recombinant; tags: N-terminal GST; dsDNA, one strand shown. In short, it runs like this: as §1
Test [3] addresses HSF1 (Homo sapiens, UniProt Q00613 1-529). The note with it: protein: recombinant; tags: N-terminal GST; chain copies: 3; dsDNA, one strand shown. In short, it runs like this: as §1
Test [4] deals with T2, SPIC (Homo sapiens, UniProt Q8N5J4 1-248).
T2 sequence: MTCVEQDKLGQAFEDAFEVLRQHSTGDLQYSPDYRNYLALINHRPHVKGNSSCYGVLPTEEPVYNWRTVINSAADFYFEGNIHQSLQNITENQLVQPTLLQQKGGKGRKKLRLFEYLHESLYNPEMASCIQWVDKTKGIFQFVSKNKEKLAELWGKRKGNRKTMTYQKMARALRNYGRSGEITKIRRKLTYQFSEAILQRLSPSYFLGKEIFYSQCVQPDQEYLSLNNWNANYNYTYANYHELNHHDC
The conditions noted are these: protein: recombinant; tags: N-terminal GST; dsDNA, one strand shown. In short, it runs like this: as §1

In test [5] the target is ELF4 (Homo sapiens, UniProt Q99607 1-663). The note with it: protein: recombinant; tags: N-terminal GST; dsDNA, one strand shown. In short, it runs like this: as §1
The target in test [6] is T3, ELK4 (Homo sapiens, UniProt P28324-2 1-405).
T3 sequence: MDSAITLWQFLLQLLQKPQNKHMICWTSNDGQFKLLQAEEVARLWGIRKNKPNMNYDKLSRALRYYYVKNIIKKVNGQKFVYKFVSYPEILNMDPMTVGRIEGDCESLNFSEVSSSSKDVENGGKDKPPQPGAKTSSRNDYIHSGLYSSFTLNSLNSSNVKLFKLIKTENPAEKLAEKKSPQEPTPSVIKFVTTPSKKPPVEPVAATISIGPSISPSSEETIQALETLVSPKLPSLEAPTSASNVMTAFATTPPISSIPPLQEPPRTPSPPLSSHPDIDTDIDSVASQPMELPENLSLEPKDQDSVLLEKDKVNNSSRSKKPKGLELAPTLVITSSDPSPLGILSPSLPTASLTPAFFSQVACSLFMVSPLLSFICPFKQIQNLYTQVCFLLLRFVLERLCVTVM
The conditions noted are these: protein: recombinant; tags: N-terminal GST; dsDNA, one strand shown. In short, it runs like this:
as §1

Test [7] has as its target T4, ETV2 (Homo sapiens, UniProt O00321 1-342).
T4 sequence: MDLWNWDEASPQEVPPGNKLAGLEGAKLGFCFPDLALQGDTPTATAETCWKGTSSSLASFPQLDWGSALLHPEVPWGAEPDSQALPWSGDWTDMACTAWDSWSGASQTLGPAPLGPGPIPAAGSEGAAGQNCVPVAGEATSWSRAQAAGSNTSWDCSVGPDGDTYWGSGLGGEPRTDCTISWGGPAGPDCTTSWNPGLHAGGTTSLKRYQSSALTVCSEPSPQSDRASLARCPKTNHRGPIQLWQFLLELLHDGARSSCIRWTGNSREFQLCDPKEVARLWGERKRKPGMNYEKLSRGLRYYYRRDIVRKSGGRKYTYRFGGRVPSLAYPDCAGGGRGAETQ
The note with it: protein: recombinant; tags: N-terminal GST; dsDNA, one strand shown. In short, it runs like this:
as §1

The target of test [8] is T5, ELF3 (Homo sapiens, UniProt P78545 1-371).
T5 sequence: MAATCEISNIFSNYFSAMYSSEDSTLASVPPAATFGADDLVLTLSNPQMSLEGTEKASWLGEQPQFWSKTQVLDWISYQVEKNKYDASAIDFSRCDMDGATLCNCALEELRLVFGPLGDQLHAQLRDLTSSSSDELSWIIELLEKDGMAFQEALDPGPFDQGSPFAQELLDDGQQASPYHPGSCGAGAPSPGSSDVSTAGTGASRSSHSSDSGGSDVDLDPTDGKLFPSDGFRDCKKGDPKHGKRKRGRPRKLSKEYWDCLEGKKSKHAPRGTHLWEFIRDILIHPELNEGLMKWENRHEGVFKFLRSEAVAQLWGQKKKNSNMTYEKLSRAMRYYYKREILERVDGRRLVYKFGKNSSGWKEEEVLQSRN
The conditions noted are these: protein: recombinant; tags: N-terminal GST; dsDNA, one strand shown. In short, it runs like this: as §1

The target in test [9] is CRX (Homo sapiens, UniProt O43186 1-299). The conditions noted are these: protein: recombinant; tags: N-terminal GST; dsDNA, one strand shown. In short, it runs like this: as §1
For test [10], the target named is ETV1 (Homo sapiens, UniProt P50549 1-477). The note with it: protein: recombinant; tags: N-terminal GST; dsDNA, one strand shown. In short, it runs like this: as §1
Test [11] concerns the target T6, ERF (Homo sapiens, UniProt P50548 1-548).
T6 sequence: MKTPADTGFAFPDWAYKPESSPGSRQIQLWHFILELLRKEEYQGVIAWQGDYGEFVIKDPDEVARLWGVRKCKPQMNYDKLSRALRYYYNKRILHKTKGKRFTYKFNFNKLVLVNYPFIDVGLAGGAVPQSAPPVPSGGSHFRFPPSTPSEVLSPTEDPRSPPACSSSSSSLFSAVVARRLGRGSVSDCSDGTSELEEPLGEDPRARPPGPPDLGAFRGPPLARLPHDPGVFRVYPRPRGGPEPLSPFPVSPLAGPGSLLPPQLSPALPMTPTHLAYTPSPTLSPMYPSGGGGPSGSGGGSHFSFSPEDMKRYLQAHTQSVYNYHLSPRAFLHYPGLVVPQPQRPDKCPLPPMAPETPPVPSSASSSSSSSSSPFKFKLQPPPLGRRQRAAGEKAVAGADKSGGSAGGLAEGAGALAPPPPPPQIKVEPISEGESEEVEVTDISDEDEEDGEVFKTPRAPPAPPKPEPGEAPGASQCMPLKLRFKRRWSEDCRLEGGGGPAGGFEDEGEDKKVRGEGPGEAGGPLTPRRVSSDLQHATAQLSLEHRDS
The conditions noted are these: protein: recombinant; tags: N-terminal GST; dsDNA, one strand shown. In short, it runs like this:
as §1

For test [12], the target named is T7, ETV3L (Homo sapiens, UniProt Q6ZN32 1-361).
T7 sequence: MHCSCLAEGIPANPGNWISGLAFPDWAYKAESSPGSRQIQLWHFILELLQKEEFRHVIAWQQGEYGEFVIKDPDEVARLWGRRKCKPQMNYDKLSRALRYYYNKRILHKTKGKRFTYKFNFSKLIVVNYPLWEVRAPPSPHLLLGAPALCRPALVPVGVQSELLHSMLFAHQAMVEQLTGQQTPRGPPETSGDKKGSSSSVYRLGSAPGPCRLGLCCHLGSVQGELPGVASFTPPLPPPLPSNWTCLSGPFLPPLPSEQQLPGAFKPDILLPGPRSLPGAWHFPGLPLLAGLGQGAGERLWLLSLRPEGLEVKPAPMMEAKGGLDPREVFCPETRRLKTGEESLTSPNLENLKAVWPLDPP
The note with it: protein: recombinant; tags: N-terminal GST; dsDNA, one strand shown. In short, it runs like this: as §1

Test [13] concerns the target T8, ETS2 (Homo sapiens, UniProt P15036 1-469).
T8 sequence: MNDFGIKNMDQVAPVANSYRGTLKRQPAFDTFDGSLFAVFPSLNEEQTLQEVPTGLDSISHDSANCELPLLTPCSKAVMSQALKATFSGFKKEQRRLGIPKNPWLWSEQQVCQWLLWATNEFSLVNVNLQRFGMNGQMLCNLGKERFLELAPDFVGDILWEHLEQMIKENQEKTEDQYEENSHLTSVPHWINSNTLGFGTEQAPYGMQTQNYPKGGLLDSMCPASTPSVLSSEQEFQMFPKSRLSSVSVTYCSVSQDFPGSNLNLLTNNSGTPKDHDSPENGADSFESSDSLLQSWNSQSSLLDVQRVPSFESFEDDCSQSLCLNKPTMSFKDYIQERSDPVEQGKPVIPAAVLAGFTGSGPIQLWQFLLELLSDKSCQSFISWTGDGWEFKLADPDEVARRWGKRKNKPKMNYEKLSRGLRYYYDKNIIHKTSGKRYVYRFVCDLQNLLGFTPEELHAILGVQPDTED
The note with it: protein: recombinant; tags: N-terminal GST; dsDNA, one strand shown. In short, it runs like this:
as §1

Test [14] has as its target T9, SPDEF (Homo sapiens, UniProt O95238 1-335).
T9 sequence: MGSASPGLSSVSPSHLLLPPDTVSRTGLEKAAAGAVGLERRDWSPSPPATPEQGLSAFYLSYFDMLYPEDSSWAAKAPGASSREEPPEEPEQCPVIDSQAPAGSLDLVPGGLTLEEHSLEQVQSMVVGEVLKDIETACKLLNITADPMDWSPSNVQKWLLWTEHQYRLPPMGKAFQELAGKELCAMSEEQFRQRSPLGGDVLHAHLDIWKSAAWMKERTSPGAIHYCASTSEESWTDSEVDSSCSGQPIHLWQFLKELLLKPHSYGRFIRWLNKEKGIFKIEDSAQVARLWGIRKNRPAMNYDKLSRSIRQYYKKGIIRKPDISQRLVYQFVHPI
The conditions noted are these: protein: recombinant; tags: N-terminal GST; dsDNA, one strand shown. In short, it runs like this:
as §1

For test [15], the target named is T10, ETV7 (Homo sapiens, UniProt Q9Y603 1-341).
T10 sequence: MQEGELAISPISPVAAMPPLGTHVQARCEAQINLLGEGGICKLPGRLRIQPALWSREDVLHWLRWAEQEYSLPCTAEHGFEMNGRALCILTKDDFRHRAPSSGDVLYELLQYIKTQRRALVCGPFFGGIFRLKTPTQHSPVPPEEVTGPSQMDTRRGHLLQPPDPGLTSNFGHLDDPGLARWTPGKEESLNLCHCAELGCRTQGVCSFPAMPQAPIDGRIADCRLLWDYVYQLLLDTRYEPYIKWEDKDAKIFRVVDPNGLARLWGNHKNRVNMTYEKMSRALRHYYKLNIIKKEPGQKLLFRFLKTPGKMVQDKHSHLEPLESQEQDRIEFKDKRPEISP
The conditions noted are these: protein: recombinant; tags: N-terminal GST; dsDNA, one strand shown. In short, it runs like this: as §1

Test [16] addresses T11, ELF5 (Homo sapiens, UniProt Q9UKW6-2 1-255).
T11 sequence: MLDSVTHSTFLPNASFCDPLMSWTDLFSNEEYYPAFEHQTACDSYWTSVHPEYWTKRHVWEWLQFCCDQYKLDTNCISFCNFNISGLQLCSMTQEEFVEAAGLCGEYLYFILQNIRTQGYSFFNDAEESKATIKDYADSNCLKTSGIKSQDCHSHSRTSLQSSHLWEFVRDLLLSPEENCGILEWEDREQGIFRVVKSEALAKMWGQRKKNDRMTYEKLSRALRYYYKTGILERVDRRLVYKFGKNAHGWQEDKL
The note with it: protein: recombinant; tags: N-terminal GST; dsDNA, one strand shown. In short, it runs like this: as §1

Test [17] concerns the target T12, ETV3 (Homo sapiens, UniProt P41162-2 1-143).
T12 sequence: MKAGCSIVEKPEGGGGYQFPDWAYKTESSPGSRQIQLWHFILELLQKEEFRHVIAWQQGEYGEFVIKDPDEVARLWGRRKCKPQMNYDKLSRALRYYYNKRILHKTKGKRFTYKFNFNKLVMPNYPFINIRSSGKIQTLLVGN
The conditions noted are these: protein: recombinant; tags: N-terminal GST; dsDNA, one strand shown. In short, it runs like this:
as §1

The target of test [18] is ETV6 (Homo sapiens, UniProt P41212 1-452). The note with it: protein: recombinant; tags: N-terminal GST; dsDNA, one strand shown. In short, it runs like this:
as §1

Chain of HSF1 (Q00613 whole entry): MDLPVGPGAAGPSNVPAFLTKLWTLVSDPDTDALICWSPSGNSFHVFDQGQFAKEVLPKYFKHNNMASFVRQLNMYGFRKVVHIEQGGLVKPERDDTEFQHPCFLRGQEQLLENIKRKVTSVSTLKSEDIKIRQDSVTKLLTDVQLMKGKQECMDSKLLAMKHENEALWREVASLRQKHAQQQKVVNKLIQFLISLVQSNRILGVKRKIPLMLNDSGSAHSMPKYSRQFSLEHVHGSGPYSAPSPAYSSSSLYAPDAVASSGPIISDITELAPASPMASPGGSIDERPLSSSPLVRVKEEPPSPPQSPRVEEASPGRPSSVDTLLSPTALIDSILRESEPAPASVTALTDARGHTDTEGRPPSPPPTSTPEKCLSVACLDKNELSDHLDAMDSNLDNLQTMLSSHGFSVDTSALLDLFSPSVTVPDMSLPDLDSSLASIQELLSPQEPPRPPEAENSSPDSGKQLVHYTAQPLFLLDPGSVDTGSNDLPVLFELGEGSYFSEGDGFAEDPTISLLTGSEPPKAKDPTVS
Chain of CRX (O43186 whole entry): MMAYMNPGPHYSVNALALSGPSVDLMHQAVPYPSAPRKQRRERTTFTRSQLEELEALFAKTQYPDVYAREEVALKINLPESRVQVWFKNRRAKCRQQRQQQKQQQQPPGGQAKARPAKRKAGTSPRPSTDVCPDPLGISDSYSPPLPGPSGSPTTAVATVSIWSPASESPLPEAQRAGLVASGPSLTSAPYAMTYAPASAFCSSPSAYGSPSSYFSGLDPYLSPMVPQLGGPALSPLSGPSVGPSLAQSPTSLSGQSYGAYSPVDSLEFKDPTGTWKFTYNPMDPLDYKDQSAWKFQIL
Chain of ETV1 (P50549 whole entry): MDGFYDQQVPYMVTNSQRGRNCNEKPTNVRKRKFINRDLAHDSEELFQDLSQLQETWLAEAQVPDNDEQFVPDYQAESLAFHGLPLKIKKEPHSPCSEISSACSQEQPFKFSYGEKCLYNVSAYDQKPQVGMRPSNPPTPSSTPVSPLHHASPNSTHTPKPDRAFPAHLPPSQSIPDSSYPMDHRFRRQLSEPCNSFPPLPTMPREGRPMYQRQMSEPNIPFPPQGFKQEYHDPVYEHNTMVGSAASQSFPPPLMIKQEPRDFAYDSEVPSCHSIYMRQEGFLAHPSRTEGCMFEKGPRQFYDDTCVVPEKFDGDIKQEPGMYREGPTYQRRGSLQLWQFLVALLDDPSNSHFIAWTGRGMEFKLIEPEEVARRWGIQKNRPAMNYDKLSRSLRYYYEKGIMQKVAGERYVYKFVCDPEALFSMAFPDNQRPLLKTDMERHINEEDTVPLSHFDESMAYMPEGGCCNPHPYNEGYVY
Chain of ELF4 (Q99607 whole entry): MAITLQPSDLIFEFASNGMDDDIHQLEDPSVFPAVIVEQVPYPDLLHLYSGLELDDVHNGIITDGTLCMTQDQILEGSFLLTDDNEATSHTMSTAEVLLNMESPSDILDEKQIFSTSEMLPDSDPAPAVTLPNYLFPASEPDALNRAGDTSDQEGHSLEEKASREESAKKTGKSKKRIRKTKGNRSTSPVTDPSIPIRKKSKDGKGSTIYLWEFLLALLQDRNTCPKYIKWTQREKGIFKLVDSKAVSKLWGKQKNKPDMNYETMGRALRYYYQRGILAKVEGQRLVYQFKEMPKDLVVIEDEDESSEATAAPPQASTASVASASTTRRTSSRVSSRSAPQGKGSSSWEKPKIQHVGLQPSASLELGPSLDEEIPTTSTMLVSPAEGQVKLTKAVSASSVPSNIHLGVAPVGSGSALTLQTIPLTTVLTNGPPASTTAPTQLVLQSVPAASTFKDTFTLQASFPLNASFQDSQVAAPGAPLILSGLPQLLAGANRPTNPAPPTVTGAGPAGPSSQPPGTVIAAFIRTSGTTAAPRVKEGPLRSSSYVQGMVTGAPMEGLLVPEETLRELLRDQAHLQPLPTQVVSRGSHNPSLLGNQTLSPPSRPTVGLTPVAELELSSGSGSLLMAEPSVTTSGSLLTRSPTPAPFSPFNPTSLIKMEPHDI
Chain of ETV6 (P41212 whole entry): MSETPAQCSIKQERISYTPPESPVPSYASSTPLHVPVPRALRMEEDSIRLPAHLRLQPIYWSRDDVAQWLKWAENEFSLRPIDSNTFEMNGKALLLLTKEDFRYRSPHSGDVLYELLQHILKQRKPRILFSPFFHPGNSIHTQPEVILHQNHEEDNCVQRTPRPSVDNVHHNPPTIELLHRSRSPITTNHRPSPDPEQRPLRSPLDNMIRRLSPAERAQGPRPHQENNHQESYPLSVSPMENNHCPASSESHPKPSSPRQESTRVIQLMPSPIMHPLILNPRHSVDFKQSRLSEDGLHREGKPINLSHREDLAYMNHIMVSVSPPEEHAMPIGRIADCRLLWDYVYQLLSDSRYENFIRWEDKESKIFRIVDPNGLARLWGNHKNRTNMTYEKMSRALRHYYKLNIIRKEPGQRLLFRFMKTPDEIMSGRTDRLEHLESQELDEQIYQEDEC
Chain of ETV5 (P41161 whole entry): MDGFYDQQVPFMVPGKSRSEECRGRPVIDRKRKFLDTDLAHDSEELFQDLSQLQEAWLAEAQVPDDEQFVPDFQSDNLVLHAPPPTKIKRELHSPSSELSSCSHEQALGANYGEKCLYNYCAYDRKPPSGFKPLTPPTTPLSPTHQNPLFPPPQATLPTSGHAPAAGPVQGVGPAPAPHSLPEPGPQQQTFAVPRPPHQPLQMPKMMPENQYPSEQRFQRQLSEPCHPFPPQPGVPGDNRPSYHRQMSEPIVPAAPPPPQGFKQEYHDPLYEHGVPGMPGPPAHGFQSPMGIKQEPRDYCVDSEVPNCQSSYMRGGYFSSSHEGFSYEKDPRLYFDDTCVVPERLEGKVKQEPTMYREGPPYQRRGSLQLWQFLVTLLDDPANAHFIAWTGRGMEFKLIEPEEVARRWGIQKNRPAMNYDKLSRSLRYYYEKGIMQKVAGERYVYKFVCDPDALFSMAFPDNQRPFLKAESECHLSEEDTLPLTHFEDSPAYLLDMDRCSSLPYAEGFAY

Consider CTCACG, for which the binding signal in test [1] is 1.32 fold enrichment (6-mer frequency, TF over GST control); in test [2], 1.4 fold enrichment (6-mer frequency, TF over GST control); in [3], 1.14 fold enrichment (6-mer frequency, TF over GST control); in test [4] it was 1.31 fold enrichment (6-mer frequency, TF over GST control); in [5], 1.33 fold enrichment (6-mer frequency, TF over GST control); in test [6], 1.35 fold enrichment (6-mer frequency, TF over GST control). Also, the binding signal in [7] is 1.35 fold enrichment (6-mer frequency, TF over GST control); in [8], 1.26 fold enrichment (6-mer frequency, TF over GST control); in [9], 1.08 fold enrichment (6-mer frequency, TF over GST control); in test [10], 1.22 fold enrichment (6-mer frequency, TF over GST control); in [11], 1.25 fold enrichment (6-mer frequency, TF over GST control); in test [12], 1.3 fold enrichment (6-mer frequency, TF over GST control). In addition, the binding signal in test [13] is 1.4 fold enrichment (6-mer frequency, TF over GST control); in [14], 1.26 fold enrichment (6-mer frequency, TF over GST control); in test [15], 1.25 fold enrichment (6-mer frequency, TF over GST control); in test [16], 1.26 fold enrichment (6-mer frequency, TF over GST control); in test [17] it was 1.23 fold enrichment (6-mer frequency, TF over GST control); in test [18] it was 1.25 fold enrichment (6-mer frequency, TF over GST control).
